Assay in all cases: DAPPL (digital affinity profiling via proximity ligation, sequencing); 10 mM Tris-HCl pH 7.5, 50 mM NaCl, 1 mM DTT, 4% glycerol, room temperature, 30 min; GST-TFs on glutathione beads, 16-mer random dsDNA library, 0.1% formaldehyde crosslink after washing; high values mean tight binding
One test has as its target T1, FEV (Homo sapiens, UniProt Q99581 1-238).
T1 sequence: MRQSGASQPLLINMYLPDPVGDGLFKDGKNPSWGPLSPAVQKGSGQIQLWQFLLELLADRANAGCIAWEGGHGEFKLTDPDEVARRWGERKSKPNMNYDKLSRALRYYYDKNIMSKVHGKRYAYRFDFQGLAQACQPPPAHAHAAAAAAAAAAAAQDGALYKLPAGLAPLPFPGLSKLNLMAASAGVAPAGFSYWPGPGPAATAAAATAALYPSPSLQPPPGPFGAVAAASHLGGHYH
Conditions: protein: recombinant; tags: N-terminal GST; dsDNA, one strand shown. Summed up:
(§1)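 Beads coated with glutathione captured GST-fused human transcription factors that had been expressed in yeast, and the factors were then given DNA barcodes and pooled with a tag-only sample. The pools were incubated with 200 nmole of a random double-stranded 16-mer DNA library in Tris/NaCl/DTT/glycerol buffer for 30 min at room temperature, washed, crosslinked with 0.1% formaldehyde and proximity-ligated with BsaI/T4 ligase at 37 °C for 1 h. PCR amplification and Illumina NextSeq500 sequencing came last. Binding signal is each hexamer's read frequency for a factor divided by its frequency for the tag-only sample.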

A further test addresses ETV5 (Homo sapiens, UniProt P41161 1-510). The conditions noted are these: protein: recombinant; tags: N-terminal GST; dsDNA, one strand shown. The method in brief:
as §1

Another test addresses HSF1 (Homo sapiens, UniProt Q00613 1-529). The conditions noted are these: protein: recombinant; tags: N-terminal GST; chain copies: 3; dsDNA, one strand shown. Summed up:
as §1

In another test the target is T2, SPIC (Homo sapiens, UniProt Q8N5J4 1-248).
T2 sequence: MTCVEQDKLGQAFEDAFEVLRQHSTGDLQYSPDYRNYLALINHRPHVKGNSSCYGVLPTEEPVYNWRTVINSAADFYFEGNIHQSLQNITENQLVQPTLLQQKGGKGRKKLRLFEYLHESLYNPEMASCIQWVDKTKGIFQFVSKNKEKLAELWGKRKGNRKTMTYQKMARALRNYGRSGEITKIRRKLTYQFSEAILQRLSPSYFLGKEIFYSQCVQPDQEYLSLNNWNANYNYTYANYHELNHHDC
Conditions: protein: recombinant; tags: N-terminal GST; dsDNA, one strand shown. The method in brief: as §1

For the next test, the target named is ELF4 (Homo sapiens, UniProt Q99607 1-663). The conditions noted are these: protein: recombinant; tags: N-terminal GST; dsDNA, one strand shown. Summed up: as §1
Sequence of ELF4 (Q99607 whole entry): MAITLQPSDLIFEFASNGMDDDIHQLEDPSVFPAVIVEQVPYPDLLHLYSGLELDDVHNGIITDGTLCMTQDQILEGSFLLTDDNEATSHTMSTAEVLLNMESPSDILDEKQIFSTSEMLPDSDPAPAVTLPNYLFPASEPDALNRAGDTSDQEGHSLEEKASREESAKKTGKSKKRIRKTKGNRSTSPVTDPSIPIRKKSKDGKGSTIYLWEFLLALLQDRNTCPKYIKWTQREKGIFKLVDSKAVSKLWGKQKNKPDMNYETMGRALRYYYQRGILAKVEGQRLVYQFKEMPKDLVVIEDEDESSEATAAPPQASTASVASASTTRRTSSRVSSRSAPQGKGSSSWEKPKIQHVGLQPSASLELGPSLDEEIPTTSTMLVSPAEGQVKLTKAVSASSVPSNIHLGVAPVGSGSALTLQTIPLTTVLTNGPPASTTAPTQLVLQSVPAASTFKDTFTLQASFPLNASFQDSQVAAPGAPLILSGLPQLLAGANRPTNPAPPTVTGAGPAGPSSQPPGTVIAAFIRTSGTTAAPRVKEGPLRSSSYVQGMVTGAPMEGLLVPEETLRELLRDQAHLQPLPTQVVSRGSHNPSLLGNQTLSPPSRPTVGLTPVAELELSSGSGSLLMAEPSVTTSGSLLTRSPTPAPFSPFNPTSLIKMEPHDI
Another test deals with T3, ELK4 (Homo sapiens, UniProt P28324-2 1-405).
T3 sequence: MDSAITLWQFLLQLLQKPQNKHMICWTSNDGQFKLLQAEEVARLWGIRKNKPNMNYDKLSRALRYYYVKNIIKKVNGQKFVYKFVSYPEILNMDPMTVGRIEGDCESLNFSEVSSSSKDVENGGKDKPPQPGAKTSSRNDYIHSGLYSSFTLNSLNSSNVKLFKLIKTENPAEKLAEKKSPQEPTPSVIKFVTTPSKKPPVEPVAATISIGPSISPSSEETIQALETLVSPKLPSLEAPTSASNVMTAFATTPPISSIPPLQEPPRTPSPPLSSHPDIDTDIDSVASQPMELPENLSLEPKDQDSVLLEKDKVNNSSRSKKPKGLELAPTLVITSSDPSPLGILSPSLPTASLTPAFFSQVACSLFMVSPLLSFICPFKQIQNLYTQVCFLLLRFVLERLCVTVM
Conditions: protein: recombinant; tags: N-terminal GST; dsDNA, one strand shown. Summed up: as §1

In a further test the target is T4, ETV2 (Homo sapiens, UniProt O00321 1-342).
T4 sequence: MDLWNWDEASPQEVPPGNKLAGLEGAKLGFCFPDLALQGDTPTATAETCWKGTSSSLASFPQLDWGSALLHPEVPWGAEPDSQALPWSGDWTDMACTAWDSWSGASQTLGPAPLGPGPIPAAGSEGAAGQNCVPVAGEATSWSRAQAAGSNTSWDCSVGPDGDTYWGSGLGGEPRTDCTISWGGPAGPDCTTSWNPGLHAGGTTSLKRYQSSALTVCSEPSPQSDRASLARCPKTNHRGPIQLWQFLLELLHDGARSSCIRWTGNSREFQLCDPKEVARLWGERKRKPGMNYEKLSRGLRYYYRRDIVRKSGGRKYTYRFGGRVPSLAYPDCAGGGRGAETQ
Conditions: protein: recombinant; tags: N-terminal GST; dsDNA, one strand shown. Summed up: as §1

The target of a further test is T5, ELF3 (Homo sapiens, UniProt P78545 1-371).
T5 sequence: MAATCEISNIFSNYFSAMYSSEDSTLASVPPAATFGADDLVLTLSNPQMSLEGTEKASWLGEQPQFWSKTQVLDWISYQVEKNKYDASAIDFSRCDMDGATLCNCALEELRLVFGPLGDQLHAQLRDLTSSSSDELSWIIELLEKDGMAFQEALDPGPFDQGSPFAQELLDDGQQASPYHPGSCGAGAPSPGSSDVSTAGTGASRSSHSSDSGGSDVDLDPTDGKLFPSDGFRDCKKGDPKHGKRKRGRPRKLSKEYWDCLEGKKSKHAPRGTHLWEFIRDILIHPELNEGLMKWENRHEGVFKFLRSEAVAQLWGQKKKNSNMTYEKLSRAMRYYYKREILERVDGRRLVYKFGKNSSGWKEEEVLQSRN
Conditions: protein: recombinant; tags: N-terminal GST; dsDNA, one strand shown. Summed up: as §1

In the next test the target is CRX (Homo sapiens, UniProt O43186 1-299). Conditions: protein: recombinant; tags: N-terminal GST; dsDNA, one strand shown. Summed up:
as §1

In a further test the target is ETV1 (Homo sapiens, UniProt P50549 1-477). The conditions noted are these: protein: recombinant; tags: N-terminal GST; dsDNA, one strand shown. Summed up: as §1
Sequence of ETV1 (P50549 whole entry): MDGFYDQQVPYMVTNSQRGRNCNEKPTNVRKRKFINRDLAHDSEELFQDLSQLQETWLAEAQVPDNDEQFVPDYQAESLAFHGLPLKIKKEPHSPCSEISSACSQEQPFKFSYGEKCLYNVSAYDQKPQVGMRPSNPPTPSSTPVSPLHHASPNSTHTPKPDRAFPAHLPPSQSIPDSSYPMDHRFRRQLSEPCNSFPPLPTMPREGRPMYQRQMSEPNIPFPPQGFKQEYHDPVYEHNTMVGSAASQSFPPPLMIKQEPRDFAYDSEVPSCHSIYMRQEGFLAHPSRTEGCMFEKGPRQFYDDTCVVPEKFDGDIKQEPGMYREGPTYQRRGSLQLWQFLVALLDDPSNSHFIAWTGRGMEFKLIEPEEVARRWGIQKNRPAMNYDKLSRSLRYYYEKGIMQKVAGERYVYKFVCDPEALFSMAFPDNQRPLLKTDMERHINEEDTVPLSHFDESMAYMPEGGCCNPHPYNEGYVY

From publication PMC7862700, “An all-to-all approach to the identification of sequence-specific readers for epigenetic DNA modifications on cytosine” come the findings set out here.

Sequence of HSF1 (Q00613 whole entry): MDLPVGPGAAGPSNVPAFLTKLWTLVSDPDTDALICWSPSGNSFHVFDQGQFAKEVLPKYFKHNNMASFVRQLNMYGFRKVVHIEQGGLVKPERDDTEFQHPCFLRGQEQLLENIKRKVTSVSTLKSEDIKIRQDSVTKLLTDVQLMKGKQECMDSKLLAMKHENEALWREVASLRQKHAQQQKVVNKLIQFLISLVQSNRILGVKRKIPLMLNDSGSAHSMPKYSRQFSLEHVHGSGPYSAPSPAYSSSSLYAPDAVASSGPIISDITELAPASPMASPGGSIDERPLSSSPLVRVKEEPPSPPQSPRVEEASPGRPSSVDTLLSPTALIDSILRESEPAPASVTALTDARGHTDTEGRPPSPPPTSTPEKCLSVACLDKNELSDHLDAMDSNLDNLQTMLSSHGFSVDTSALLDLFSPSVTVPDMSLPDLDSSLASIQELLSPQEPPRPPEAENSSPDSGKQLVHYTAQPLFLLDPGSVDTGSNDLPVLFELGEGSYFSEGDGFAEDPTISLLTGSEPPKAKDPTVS
Sequence of ETV5 (P41161 whole entry): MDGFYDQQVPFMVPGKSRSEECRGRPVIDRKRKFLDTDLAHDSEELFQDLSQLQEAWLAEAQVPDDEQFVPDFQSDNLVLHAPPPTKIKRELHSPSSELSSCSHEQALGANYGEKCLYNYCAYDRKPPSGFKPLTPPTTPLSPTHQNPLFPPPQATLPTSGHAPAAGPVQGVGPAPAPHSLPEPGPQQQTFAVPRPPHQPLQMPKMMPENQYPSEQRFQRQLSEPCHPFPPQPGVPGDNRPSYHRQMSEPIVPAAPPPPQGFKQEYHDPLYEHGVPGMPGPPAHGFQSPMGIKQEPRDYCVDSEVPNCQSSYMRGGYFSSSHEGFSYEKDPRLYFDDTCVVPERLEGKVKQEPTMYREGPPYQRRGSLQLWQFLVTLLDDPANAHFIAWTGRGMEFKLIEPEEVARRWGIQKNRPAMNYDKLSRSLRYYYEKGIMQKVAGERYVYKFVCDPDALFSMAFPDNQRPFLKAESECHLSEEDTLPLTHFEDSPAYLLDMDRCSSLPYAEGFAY
Sequence of CRX (O43186 whole entry): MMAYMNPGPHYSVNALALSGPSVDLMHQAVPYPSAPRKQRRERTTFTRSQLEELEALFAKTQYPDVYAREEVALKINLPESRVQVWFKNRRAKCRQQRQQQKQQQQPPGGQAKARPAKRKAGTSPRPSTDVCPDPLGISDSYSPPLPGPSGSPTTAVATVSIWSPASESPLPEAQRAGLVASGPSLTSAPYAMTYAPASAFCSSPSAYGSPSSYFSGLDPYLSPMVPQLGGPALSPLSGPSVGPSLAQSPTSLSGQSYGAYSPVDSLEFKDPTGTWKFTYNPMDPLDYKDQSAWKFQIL

Consider GACTTC, for which the binding signal with FEV was 3.36 fold enrichment (6-mer frequency, TF over GST control); with ETV5, 2.51 fold enrichment (6-mer frequency, TF over GST control); with HSF1, 1.23 fold enrichment (6-mer frequency, TF over GST control); in the test with SPIC, 2.23 fold enrichment (6-mer frequency, TF over GST control); with ELF4, 2.28 fold enrichment (6-mer frequency, TF over GST control); in the test with ELK4, 2.22 fold enrichment (6-mer frequency, TF over GST control). Moreover, the binding signal with ETV2 is 2.35 fold enrichment (6-mer frequency, TF over GST control); with ELF3, 2.29 fold enrichment (6-mer frequency, TF over GST control); in the test with CRX, 1.12 fold enrichment (6-mer frequency, TF over GST control); in the test with ETV1, 2.56 fold enrichment (6-mer frequency, TF over GST control).
CTGACT: the binding signal in the test with FEV was 1.32 fold enrichment (6-mer frequency, TF over GST control); with ETV5, 1.23 fold enrichment (6-mer frequency, TF over GST control); in the test with HSF1 it was 1.05 fold enrichment (6-mer frequency, TF over GST control); with SPIC, 1.24 fold enrichment (6-mer frequency, TF over GST control); with ELF4 it was 1.37 fold enrichment (6-mer frequency, TF over GST control); with ELK4, 1.22 fold enrichment (6-mer frequency, TF over GST control). Moreover, the binding signal was 1.48 fold enrichment (6-mer frequency, TF over GST control) with ETV2; 1.52 fold enrichment (6-mer frequency, TF over GST control) with ELF3; 1.07 fold enrichment (6-mer frequency, TF over GST control) with CRX; 1.4 fold enrichment (6-mer frequency, TF over GST control) with ETV1.
For the sequence TCTATC, the binding signal with FEV is 1.16 fold enrichment (6-mer frequency, TF over GST control); with ETV5, 1.19 fold enrichment (6-mer frequency, TF over GST control); in the test with HSF1, 1.43 fold enrichment (6-mer frequency, TF over GST control); with SPIC it was 1.23 fold enrichment (6-mer frequency, TF over GST control); in the test with ELF4 it was 1.25 fold enrichment (6-mer frequency, TF over GST control); with ELK4, 1.24 fold enrichment (6-mer frequency, TF over GST control). Also, the binding signal was 1.27 fold enrichment (6-mer frequency, TF over GST control) in the test with ETV2; 1.29 fold enrichment (6-mer frequency, TF over GST control) in the test with ELF3; 1.32 fold enrichment (6-mer frequency, TF over GST control) with CRX; 1.16 fold enrichment (6-mer frequency, TF over GST control) in the test with ETV1.
In the case of GTTCTT, the binding signal is 1.11 fold enrichment (6-mer frequency, TF over GST control) with FEV; 1.23 fold enrichment (6-mer frequency, TF over GST control) with ETV5; 1.36 fold enrichment (6-mer frequency, TF over GST control) with HSF1; 1.12 fold enrichment (6-mer frequency, TF over GST control) with SPIC; 1.18 fold enrichment (6-mer frequency, TF over GST control) in the test with ELF4; 1.23 fold enrichment (6-mer frequency, TF over GST control) in the test with ELK4. The binding signal with ETV2 was 1.15 fold enrichment (6-mer frequency, TF over GST control); with ELF3, 1.31 fold enrichment (6-mer frequency, TF over GST control); with CRX it was 1.12 fold enrichment (6-mer frequency, TF over GST control); in the test with ETV1, 1.21 fold enrichment (6-mer frequency, TF over GST control).
Consider TGACTT, for which the binding signal is 1.59 fold enrichment (6-mer frequency, TF over GST control) in the test with FEV; 1.52 fold enrichment (6-mer frequency, TF over GST control) with ETV5; 1.15 fold enrichment (6-mer frequency, TF over GST control) with HSF1; 1.37 fold enrichment (6-mer frequency, TF over GST control) in the test with SPIC; 1.45 fold enrichment (6-mer frequency, TF over GST control) with ELF4; 1.4 fold enrichment (6-mer frequency, TF over GST control) with ELK4. Further, the binding signal with ETV2 is 1.44 fold enrichment (6-mer frequency, TF over GST control); with ELF3, 1.55 fold enrichment (6-mer frequency, TF over GST control); with CRX, 1.29 fold enrichment (6-mer frequency, TF over GST control); with ETV1 it was 1.47 fold enrichment (6-mer frequency, TF over GST control).
In the case of TCACTC, the binding signal was 1.23 fold enrichment (6-mer frequency, TF over GST control) with FEV; 1.19 fold enrichment (6-mer frequency, TF over GST control) with ETV5; 1.11 fold enrichment (6-mer frequency, TF over GST control) in the test with HSF1; 1.3 fold enrichment (6-mer frequency, TF over GST control) with SPIC; 1.24 fold enrichment (6-mer frequency, TF over GST control) in the test with ELF4; 1.34 fold enrichment (6-mer frequency, TF over GST control) with ELK4. Further, the binding signal with ETV2 is 1.35 fold enrichment (6-mer frequency, TF over GST control); in the test with ELF3, 1.26 fold enrichment (6-mer frequency, TF over GST control); in the test with CRX, 1.05 fold enrichment (6-mer frequency, TF over GST control); with ETV1, 1.18 fold enrichment (6-mer frequency, TF over GST control).
Take AGTGCT: the binding signal with FEV is 1.4 fold enrichment (6-mer frequency, TF over GST control); in the test with ETV5 it was 1.4 fold enrichment (6-mer frequency, TF over GST control); with HSF1 it was 1.15 fold enrichment (6-mer frequency, TF over GST control); in the test with SPIC, 1.67 fold enrichment (6-mer frequency, TF over GST control); in the test with ELF4 it was 1.33 fold enrichment (6-mer frequency, TF over GST control); with ELK4 it was 1.37 fold enrichment (6-mer frequency, TF over GST control). The binding signal in the test with ETV2 is 1.42 fold enrichment (6-mer frequency, TF over GST control); with ELF3, 1.02 fold enrichment (6-mer frequency, TF over GST control); with CRX, 1.16 fold enrichment (6-mer frequency, TF over GST control); with ETV1, 1.32 fold enrichment (6-mer frequency, TF over GST control).
